Test results from ChEMBL document CHEMBL1961873, “Compounds: GSK PKIS; Assays: Nanosyn kinase panel” (2012).

These molecules were tested against Serine/threonine-protein kinase PAK 1 (Homo sapiens) (UniProt Q13153). Conditions: at 0.1 µM.
Sequence of Serine/threonine-protein kinase PAK 1 (Homo sapiens) (Q13153 whole entry): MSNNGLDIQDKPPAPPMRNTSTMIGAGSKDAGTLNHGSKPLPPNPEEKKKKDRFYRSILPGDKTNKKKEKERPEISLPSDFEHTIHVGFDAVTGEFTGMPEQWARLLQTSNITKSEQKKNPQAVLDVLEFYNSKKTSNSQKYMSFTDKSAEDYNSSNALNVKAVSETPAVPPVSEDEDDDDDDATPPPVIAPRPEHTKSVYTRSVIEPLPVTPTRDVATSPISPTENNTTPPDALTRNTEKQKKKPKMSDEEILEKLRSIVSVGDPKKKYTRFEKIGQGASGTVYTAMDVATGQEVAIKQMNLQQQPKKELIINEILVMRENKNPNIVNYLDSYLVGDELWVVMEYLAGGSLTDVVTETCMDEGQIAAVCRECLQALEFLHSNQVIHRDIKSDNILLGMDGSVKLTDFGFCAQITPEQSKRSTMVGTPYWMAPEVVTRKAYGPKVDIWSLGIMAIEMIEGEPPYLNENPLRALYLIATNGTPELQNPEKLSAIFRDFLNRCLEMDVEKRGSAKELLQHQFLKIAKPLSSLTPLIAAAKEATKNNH

**Q.** How did the inhibition turn out when `c1ccc(Nc2ncc(-c3ccccc3)o2)cc1` was run?
**A.** 6.49%

**Q.** Which inhibition does the source give for `CN(C)C(=O)O[C@H]1CN[C@H](C#Cc2cc3ncnc(Nc4ccc(OCc5cccc(F)c5)c(Cl)c4)c3s2)C1` here?
**A.** 4.28%

**Q.** `NS(=O)(=O)c1ccc(N/N=C2\C(=O)Nc3ccc(Cl)cc32)cc1` was tested. Which inhibition did it give?
**A.** 3.14%

**Q.** `O=C1Nc2ccccc2/C1=C/Nc1ccc2[nH]c(=O)[nH]c2c1` was tested. Which inhibition did it give?
**A.** 10.5%

**Q.** With `CN1CCN(C(=O)c2ccc(NC(=O)Nc3ccc(N(C)c4ccnc(Nc5ccc(CS(C)(=O)=O)cc5)n4)cc3)cc2)CC1` as the molecule, how does the inhibition read?
**A.** -0.46%

**Q.** For `COc1ccc(-c2nn3ncccc3c2-c2ccnc(Nc3cccc(C(F)(F)F)c3)n2)cc1`, which inhibition is on record?
**A.** 6.36%

**Q.** `O=S(=O)(CCOCc1ccc(-c2ccc3ncnc(Nc4ccc(OCc5cccc(F)c5)c(Cl)c4)c3c2)o1)c1ccccc1` was tested. Which inhibition did it give?
**A.** 4.98%

**Q.** `COc1cccc(-n2ncc3c(N/N=C/c4ccc(S(C)(=O)=O)cc4)ncnc32)c1` was tested. Which inhibition did it give?
**A.** 2.37%

**Q.** With `Cc1cc(O)cc(C)c1/C=C/c1cncc(C(=O)N(C)C)c1` as the molecule, how does the inhibition read?
**A.** 2.77%

**Q.** Which inhibition does the source give for `Cc1ccc2c(-c3ccnc(Nc4cccc(C(F)(F)F)c4)n3)c(-c3ccccc3)nn2n1` here?
**A.** 9.96%

**Q.** With `CS(=O)(=O)CCNCc1nc(-c2ccc3ncnc(Nc4ccc(OCc5cccc(C(F)(F)F)c5)cc4)c3c2)cs1` as the molecule, how does the inhibition read?
**A.** 1.25%

**Q.** For `Cc1ccc(Nc2ccnc(Nc3cccc(C(N)=O)c3)n2)cc1O`, which inhibition is on record?
**A.** 5.46%

**Q.** How did the inhibition turn out when `CCS(=O)(=O)c1ccc(OC)c(Nc2ncc(-c3cccc(OC)c3)o2)c1` was run?
**A.** 2.01%

**Q.** `COc1cc2ncnc(Nc3ccc(C)c(O)c3)c2cc1OC` was tested. Which inhibition did it give?
**A.** 6.98%

**Q.** `COc1cc2ncnc(Nc3ccc4c(cnn4Cc4ccccc4)c3)c2cc1OC` was tested. Which inhibition did it give?
**A.** 4.26%

**Q.** How did the inhibition turn out when `NS(=O)(=O)c1cccc(-c2cc3ccncc3cc2OCc2ccccc2)c1` was run?
**A.** 7.59%

**Q.** `Oc1cccc(-c2nc(-c3ccccc3)[nH]c2-c2ccncc2)c1` was tested. Which inhibition did it give?
**A.** 6.65%

**Q.** Which inhibition does the source give for `NC(=O)c1sc(-n2cnc3ccccc32)cc1OCc1ccccc1Br` here?
**A.** 6.29%

**Q.** Which inhibition does the source give for `Cc1nc(-c2ccccc2)n2nc(NCCCN3CCOCC3)ncc12` here?
**A.** 2.24%

**Q.** How did the inhibition turn out when `Cc1ccc(NC(=O)CC2CC2)cc1-c1ccc(C(=O)NCC2CC2)cc1` was run?
**A.** 5.24%

**Q.** How did the inhibition turn out when `NC(=O)c1cccc(Nc2nccc(Nc3cccc(F)c3)n2)c1` was run?
**A.** 0.29%

**Q.** How did the inhibition turn out when `Nc1nccc(C#Cc2cncnc2Nc2ccc(OCc3cccc(F)c3)c(Cl)c2)n1` was run?
**A.** 6.18%

**Q.** With `NS(=O)(=O)c1ccc(-c2cc3ccncc3cc2OCc2ccccc2)cc1` as the molecule, how does the inhibition read?
**A.** 5.31%

**Q.** How did the inhibition turn out when `CCS(=O)(=O)c1ccc(OC)c(Nc2nccc(N(C)c3ccc4c(C)n[nH]c4c3)n2)c1` was run?
**A.** 3.86%

**Q.** `COc1cccc(-n2nc(C)c3c(N/N=C(\C)c4ccncc4)ncnc32)c1` was tested. Which inhibition did it give?
**A.** -1.07%

**Q.** `COC(=O)c1ccc2c(c1)C(=Cc1cc(Br)c(O)c(Br)c1)C(=O)N2` was tested. Which inhibition did it give?
**A.** 8.19%

**Q.** With `COc1cccc(-n2ncc3c(N/N=C/c4ccc(C)cc4)ncnc32)c1` as the molecule, how does the inhibition read?
**A.** 10%

**Q.** Which inhibition does the source give for `NS(=O)(=O)c1ccc(Nc2cc(-c3cccc(O)c3)n[nH]2)cc1` here?
**A.** 9.49%

**Q.** With `Cc1cc(-c2ccccn2)cc(C)c1/C=C/c1cncc(-c2nn[nH]n2)c1` as the molecule, how does the inhibition read?
**A.** 6.38%

**Q.** `CCn1c(-c2nonc2N)nc2c(C#CC(C)(C)O)nc(OCCNC)cc21` was tested. Which inhibition did it give?
**A.** 8.56%

**Q.** For `O=C(Nc1ccc(Oc2ccc3[nH]c(NC(=O)c4ccco4)nc3c2)cc1)Nc1cc(C(F)(F)F)ccc1F`, which inhibition is on record?
**A.** -2.95%

**Q.** How did the inhibition turn out when `Cc1ccc2c(-c3ccnc(Nc4ccc5c(c4)OCCO5)n3)c(-c3ccc(C(F)(F)F)cc3)nn2n1` was run?
**A.** 0.57%

**Q.** With `[O-][S+]1CCN(Cc2ccc(-c3ccc4ncnc(Nc5ccc(OCc6ccccc6)c(Cl)c5)c4c3)o2)CC1` as the molecule, how does the inhibition read?
**A.** 2.5%

The molecules below were run against Serine/threonine-protein kinase PAK 1 (Homo sapiens) (UniProt Q13153). Conditions: at 1 µM.

**Q.** Which inhibition does the source give for `c1ccc(Nc2ncc(-c3ccccc3)o2)cc1` here?
**A.** 10.6%

**Q.** With `CN(C)C(=O)O[C@H]1CN[C@H](C#Cc2cc3ncnc(Nc4ccc(OCc5cccc(F)c5)c(Cl)c4)c3s2)C1` as the molecule, how does the inhibition read?
**A.** 2.22%

**Q.** With `NS(=O)(=O)c1ccc(N/N=C2\C(=O)Nc3ccc(Cl)cc32)cc1` as the molecule, how does the inhibition read?
**A.** 5.51%

**Q.** How did the inhibition turn out when `O=C1Nc2ccccc2/C1=C/Nc1ccc2[nH]c(=O)[nH]c2c1` was run?
**A.** 7.51%

**Q.** With `CN1CCN(C(=O)c2ccc(NC(=O)Nc3ccc(N(C)c4ccnc(Nc5ccc(CS(C)(=O)=O)cc5)n4)cc3)cc2)CC1` as the molecule, how does the inhibition read?
**A.** 6.1%

**Q.** Which inhibition does the source give for `COc1ccc(-c2nn3ncccc3c2-c2ccnc(Nc3cccc(C(F)(F)F)c3)n2)cc1` here?
**A.** 5.19%

**Q.** With `O=S(=O)(CCOCc1ccc(-c2ccc3ncnc(Nc4ccc(OCc5cccc(F)c5)c(Cl)c4)c3c2)o1)c1ccccc1` as the molecule, how does the inhibition read?
**A.** 5.84%

**Q.** For `COc1cccc(-n2ncc3c(N/N=C/c4ccc(S(C)(=O)=O)cc4)ncnc32)c1`, which inhibition is on record?
**A.** 3.02%

**Q.** For `Cc1cc(O)cc(C)c1/C=C/c1cncc(C(=O)N(C)C)c1`, which inhibition is on record?
**A.** 6.81%

**Q.** For `Cc1ccc2c(-c3ccnc(Nc4cccc(C(F)(F)F)c4)n3)c(-c3ccccc3)nn2n1`, which inhibition is on record?
**A.** 8.06%

**Q.** How did the inhibition turn out when `CS(=O)(=O)CCNCc1nc(-c2ccc3ncnc(Nc4ccc(OCc5cccc(C(F)(F)F)c5)cc4)c3c2)cs1` was run?
**A.** 3.12%

**Q.** For `Cc1ccc(Nc2ccnc(Nc3cccc(C(N)=O)c3)n2)cc1O`, which inhibition is on record?
**A.** 8.57%

**Q.** How did the inhibition turn out when `CCS(=O)(=O)c1ccc(OC)c(Nc2ncc(-c3cccc(OC)c3)o2)c1` was run?
**A.** 5.71%

**Q.** With `COc1cc2ncnc(Nc3ccc(C)c(O)c3)c2cc1OC` as the molecule, how does the inhibition read?
**A.** 7.41%

**Q.** How did the inhibition turn out when `COc1cc2ncnc(Nc3ccc4c(cnn4Cc4ccccc4)c3)c2cc1OC` was run?
**A.** 6.92%

**Q.** How did the inhibition turn out when `NS(=O)(=O)c1cccc(-c2cc3ccncc3cc2OCc2ccccc2)c1` was run?
**A.** 6.92%

**Q.** `Oc1cccc(-c2nc(-c3ccccc3)[nH]c2-c2ccncc2)c1` was tested. Which inhibition did it give?
**A.** 6.51%

**Q.** Which inhibition does the source give for `NC(=O)c1sc(-n2cnc3ccccc32)cc1OCc1ccccc1Br` here?
**A.** 10%

**Q.** For `Cc1nc(-c2ccccc2)n2nc(NCCCN3CCOCC3)ncc12`, which inhibition is on record?
**A.** 6.68%

**Q.** For `Cc1ccc(NC(=O)CC2CC2)cc1-c1ccc(C(=O)NCC2CC2)cc1`, which inhibition is on record?
**A.** 4.74%

**Q.** For `NC(=O)c1cccc(Nc2nccc(Nc3cccc(F)c3)n2)c1`, which inhibition is on record?
**A.** 2.79%

**Q.** For `Nc1nccc(C#Cc2cncnc2Nc2ccc(OCc3cccc(F)c3)c(Cl)c2)n1`, which inhibition is on record?
**A.** 3.97%

**Q.** For `NS(=O)(=O)c1ccc(-c2cc3ccncc3cc2OCc2ccccc2)cc1`, which inhibition is on record?
**A.** 6.13%

**Q.** With `CCS(=O)(=O)c1ccc(OC)c(Nc2nccc(N(C)c3ccc4c(C)n[nH]c4c3)n2)c1` as the molecule, how does the inhibition read?
**A.** 6.28%

**Q.** `COc1cccc(-n2nc(C)c3c(N/N=C(\C)c4ccncc4)ncnc32)c1` was tested. Which inhibition did it give?
**A.** 5.57%

**Q.** Which inhibition does the source give for `COC(=O)c1ccc2c(c1)C(=Cc1cc(Br)c(O)c(Br)c1)C(=O)N2` here?
**A.** 10.1%

**Q.** For `COc1cccc(-n2ncc3c(N/N=C/c4ccc(C)cc4)ncnc32)c1`, which inhibition is on record?
**A.** 9.32%

**Q.** For `NS(=O)(=O)c1ccc(Nc2cc(-c3cccc(O)c3)n[nH]2)cc1`, which inhibition is on record?
**A.** 7.81%

**Q.** Which inhibition does the source give for `Cc1cc(-c2ccccn2)cc(C)c1/C=C/c1cncc(-c2nn[nH]n2)c1` here?
**A.** 6.81%

**Q.** `CCn1c(-c2nonc2N)nc2c(C#CC(C)(C)O)nc(OCCNC)cc21` was tested. Which inhibition did it give?
**A.** 5.49%

**Q.** With `O=C(Nc1ccc(Oc2ccc3[nH]c(NC(=O)c4ccco4)nc3c2)cc1)Nc1cc(C(F)(F)F)ccc1F` as the molecule, how does the inhibition read?
**A.** -0.15%

**Q.** For `Cc1ccc2c(-c3ccnc(Nc4ccc5c(c4)OCCO5)n3)c(-c3ccc(C(F)(F)F)cc3)nn2n1`, which inhibition is on record?
**A.** 2.13%

**Q.** How did the inhibition turn out when `[O-][S+]1CCN(Cc2ccc(-c3ccc4ncnc(Nc5ccc(OCc6ccccc6)c(Cl)c5)c4c3)o2)CC1` was run?
**A.** 4.24%
